Compounds with a hit are over-represented: about 4.1% of the library has one in this group of screens.
697 NFkB inh: inhibitors of the PMA/ionomycin-induced NF-kB reporter in 697 B cells. 697 B-cell NF-kB luciferase reporter, 16 h. AID 435022. inhibition, % at 4 µM. 330,000 compounds, 0.33% hits; in the data active = inhibition above about 35%
aSyn UTR inh: 5' untranslated region of α-synuclein, MLPCN primary screen | alpha-synuclein 5'UTR reporter, inhibitor activity | inhibition, % (tested at 7.5 µM) | 300,000 compounds, 0.82% hits | AID 1813; in the data active = inhibition above about 60%;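 note: H4 neuroglioblastoma cells stably carrying SNCA 5'UTR luciferase fusion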
KLF5 inh: suppresses KLF5 promoter-driven expression; DLD-1 KLF5 promoter-luciferase reporter, luminescence; inhibition, % at 5 µM; 290,000 compounds, 0.23% hits;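 active = inhibition above a per-plate limit of that plate's mean compound inhibition plus 3 SD, cut at about 60% in these data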;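 note: higher means less KLF5 promoter-driven luciferase light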
Gli-Sufu block: blocks Gli-Sufu signaling in a luciferase reporter | Sufu-KO-LIGHT fibroblasts, Gli luciferase reporter luminescence | 340,000 compounds, 0.74% hits | inhibition, % at 5 µM | AID 588413;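 active = inhibition above about 55%, limit read from the data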
Jurkat NFkB inh: lowers PMA/ionomycin-induced NF-kB signal in Jurkat cells; inhibition, % at 4 µM; PMA/ionomycin-induced NF-kB luciferase reporter, luminescence; 330,000 compounds, 0.53% hits; in the data active = inhibition above about 50%
Mdm2 MdmX PPI: human Mdm2/MdmX binding inhibition; inhibition, % at 8 µM; 330,000 compounds, 3% hits; SaOS-2 split-luciferase Mdm2/MdmX complementation, luminescence; O15151+Q00987;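 active = inhibition of at least 50% at 8 µM in the primary screen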
697 NFkB conf: lowers PMA/ionomycin-induced NF-kB signal in 697 B cells. shares compounds with 697 NFkB inh. 697 B-cell NF-kB luciferase, 16 h. inhibition, % at 4 µM. 2,000 compounds, 35% hits. AID 449746; in the data active = inhibition mostly above about 28%, no sharp cut-off; inactive = mostly below about 22%
Mdm2-MdmX conf: human Mdm2/MdmX binding inhibition, confirmed; 10,000 compounds, 55% hits; inhibition, % at 8 µM; luminescent assay; shares compounds with Mdm2 MdmX PPI; in the data active = inhibition above about 40%
FLuc counter: inhibits full-length luciferase, flagging false Mdm2/MdmX hits; shares compounds with Mdm2 MdmX PPI; SaOS-2 full-length luciferase counterscreen, luminescence; inhibition, % at 8 µM; 6,200 compounds, 77% hits; AID 504607;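 active = mean inhibition at 8 µM reaching about 37%, which flags the compound as non-specific, limit read from the data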;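 note: p53-null SaOS-2 cells with luciferase driven by a doxycycline-inducible promoter; compound on cells about two nights before reading with doxycycline added after day one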
Gli antag conf: Gli-SUFU antagonism confirmation, single concentration; shares compounds with Gli-Sufu block; Sufu-KO-LIGHT cells, Gli luciferase reporter, luminescence; inhibition, % at 5 µM; 2,500 compounds, 40% hits;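 active = mean inhibition at 5 µM reaching about 45%, limit read from the data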
Gli cytotox: cytotoxic in Gli-SUFU antagonist counter-screen; shares compounds with Gli-Sufu block; Sufu-KO-LIGHT cells cytotoxicity, ATP luminescence; cytotoxicity, % at 5 µM; 2,500 compounds, 32% hits;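 active = mean cytotoxicity at 5 µM above about 25%, limit read from the data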;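 note: cells exposed to compound overnight for roughly 16 to 18 hours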
Wnt3a counter: inhibits Wnt3a reporter, counter-screen for Gli-SUFU antagonists; shares compounds with Gli-Sufu block; 2,500 compounds, 20% hits; Wnt-LIGHT cells, Wnt3a-driven luciferase reporter, luminescence; inhibition, % at 6.25 µM; AID 651995;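 active = mean inhibition above about 25%, limit read from the data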
A number is an active result; - = inactive; . = not tested or not shown.

SMILES	697 NFkB inh	aSyn UTR inh	KLF5 inh	Gli-Sufu block	Jurkat NFkB inh	Mdm2 MdmX PPI	697 NFkB conf	Gli antag conf	Gli cytotox	Wnt3a counter	others
CCc1nnc(NC(=O)CSc2nc3cccnc3n2C2CCCCC2)s1	-	-	-	-	-	-	.	.	.	.
O=C(OCCc1ccccc1)c1cc(O)c(O)c(O)c1	-	-	.	-	-	-	-	.	.	.
CCC(=O)Nc1cc2nn(-c3ccc(OC)cc3)nc2cc1C	-	-	-	-	-	-	-	.	.	.
CCOC(=O)c1sc(NC(=O)Nc2ccccc2F)nc1C	-	69.8	-	-	-	-	-	-	49.1	84.6
Oc1ccc2c(ccc3[nH]cnc32)c1	-	-	-	-	-	-	.	.	.	.
CCOC(=O)Cc1ccc(NC(=O)c2ccc(C(C)(C)C)cc2)cc1	89.7	103.8	-	60.1	-	-	64.0	67.9	-	100.9
O=C(Cn1nnc(-c2ccccc2)n1)N/N=C/c1cccc([N+](=O)[O-])c1	-	-	-	-	-	-	.	-	-	-
CCC(C)(C)c1ccc(OCCCC[n+]2ccccc2)c(C(C)(C)CC)c1	78	-	-	.	-	84	34	.	.	.	Mdm2-MdmX conf=94;FLuc counter=56
CC(=O)c1cn(CCOc2cc(C)ccc2C)c2ccccc12	65.4	-	-	68.4	-	-	83.2	63.5	-	46.3
COc1ccc(-n2nc3c(N4CCC(C(=O)NC5CCCCC5)CC4)nnc(C)c3c2C)cc1	-	-	-	90.8	-	97.4	.	-	-	-	Mdm2-MdmX conf=-;FLuc counter=75.6
Cc1nn(C(C)(C)C)c(C)c1/C=N/OC(=O)Nc1ccc(Cl)c(Cl)c1	52.0	-	-	87.9	-	-	69.4	88.8	-	102.8
O=C(NCCN1C(=O)S/C(=C\c2ccccc2)C1=O)C1CCN(S(=O)(=O)c2cccs2)CC1	-	-	-	-	-	-	.	.	.	.
O=c1c2ccccc2nc(-c2ccc([N+](=O)[O-])cc2)n1O	-	-	-	-	-	-	.	.	.	.
COC(=O)c1cccc(C(=O)N2CCCC(CCC(=O)N(C)CCc3ccccn3)C2)c1 (stereo not given)	-	-	-	-	-	-	.	.	.	.
N=c1c2c(n(Cc3ccc(Cl)c(Cl)c3)c3c1CCC3)CCCC2	43.6	-	-	83.3	-	73.7	28.7	88.7	-	35.8	Mdm2-MdmX conf=52.0;FLuc counter=45.3
CCN(CC(=O)Nc1c(F)cccc1F)C(=O)c1cc(S(=O)(=O)N(CC)CC)ccc1N1CCCCC1	66.5	-	-	-	-	-	48.7	-	-	-
Cc1ccc(O)c(NC(=O)c2cc([N+](=O)[O-])ccc2Cl)c1	-	-	-	-	-	-	.	.	.	.
O=C(Nc1ccc(NC(=O)c2cc3ccccc3o2)cc1)c1ccc2c(c1)OCCO2	71.9	71.5	-	-	-	-	59.4	60.7	-	87.6
Cc1ccc(/C=C2\SC(=S)N(CCCC(=O)NNC(=O)c3ccccc3O)C2=O)cc1	87.5	106.6	-	60.4	-	-	76.2	58.9	-	100.4
O=C(NNC(=S)NC(=O)c1cccnc1)c1ccc(Cl)cc1	-	-	-	-	-	-	.	.	.	.
Cc1nnc2ccc(-c3ccc(NC(=O)Cc4cccs4)cc3)nn12	35.8	-	-	-	-	-	-	.	.	.
Cc1ccc(C(=O)N/N=C\C=C\c2ccc(Br)cc2)cn1	-	-	-	-	-	-	.	-	-	-

Bioassay records as filed in PubChem BioAssay.
